Each structure is given as a SMILES string. Results filed as inconclusive are left out. Where a call stands in place of a potency, no number is given. Values without a mark were called inactive. Activity calls are given as the source filed them. Calls follow the shape of the dose curve; as a rule, active = well fitted activation curve with a large enough effect in the repeat runs; inconclusive = weak or mixed curves; inactive = flat fitted curve, though single readings scatter. Non-standard residues stand in square brackets, D forms with d. Residues, ends and D or L forms follow the SMILES beside them. *: point of attachment. Sta = CC(C)C[C@H](N)[C@@H](O)CC(=O)O; Isovaleryl = CC(C)CC(=O)*

A short description of the assay: A CellTox Green Cytotoxicity Assay to monitor cytotoxicity in HepG2 cells - 40 hour (AID 1224879). Also: nearly all actives have a fitted effect of over 40% in size. The conditions noted are these: CellTox Green fluorescence; series mostly up to 76.8 µM. From the text: National Center for Advancing Translational Sciences [NCATS]
NIH Chemical Genomics Center [NCGC]
U.S. Environmental Protection Agency [EPA]
National Institutes of Environmental Health Sciences [NIEHS]
National Toxicology Program [NTP]
Cell-based models are critical for drug discovery. Determining the natural cytotoxic effects resulting from test compounds is an essential research activity. A CellTox Green Cytotoxicity Assay to monitor cytotoxicity in real time of continues cell culture during 40 hours of the compound treatment was used to screen Tox21 10K library compounds in HepG2 cells. CellTox Green Cytotoxicity Assay is a nonlytic, homogeneous, biofluorescent method to measure cytotoxicity in cell culture after experimental manipulation. The assay system uses a proprietary asymmetric cyanine dye that is excluded from viable cells but preferentially stains the dead cell's DNA. […] Viable cells produce no appreciable increases in fluorescence. Therefore, the fluorescence signal produced by the binding interaction with dead cell DNA is proportional to cytotoxicity.
The mixture of HepG2 cell suspension and reagents were dispensed at 600cells/6 ul/well in 1536-well tissue culture treated black solid bottom plates using a Multidrop dispenser. After the assay plates were incubated at a 37 C/5% CO2 incubator for 5 hours, 23 nL of compounds dissolved in DMSO, positive and negative controls was transferred to the assay plate by a pintool work station. The plates were incubated at 37 C for 40 hours. The fluorescence intensity were measured at 0h, 8h, 16h, 24h, 32h and 40h time points using ViewLux plate reader during compound treatment.
As to `CC(=O)O[C@@H]1CC2C3CCc4cc(OC(=O)c5ccccc5)ccc4C3CCC2(C)[C@H]1OC(C)=O` (stereo not given in full), the Potency result was “inactive”.
Consider `CC(C)(C)C(=O)CCc1ccc(Cl)cc1`, for which the Potency entry was “inactive”.
As to `Cc1cccc(N)n1`, the Potency result is “inactive”.
For the compound `Cc1ccc(O)c([N+](=O)[O-])c1`, the Potency entry is “inactive”.
For the compound `Cc1cc(=O)oc2cc(O[C@@H]3SC[C@@H](O)[C@H](O)[C@H]3O)ccc12`, the Potency result was “inactive”.
As to `CCOC(=O)COc1ccc2c(C)c(CCN(CC)CC)c(=O)oc2c1Cl`, the Potency entry was “inactive”.
Consider `COc1ccc(Cl)cc1C`, for which the Potency result was “inactive”.
On to `COC(=O)c1ccc(NC(C)=O)cc1OC`, for which the Potency entry was “inactive”.
Consider `CC(C)(C)C(=O)NCCCC(=O)O`, for which the Potency result was “inactive”.
Turning to `Cc1ccc(S(=O)(=O)NC(=O)NN2CC3CCCC3C2)cc1` (stereo not given), the Potency entry was “inactive”.
In the case of `COc1cnc(NS(=O)(=O)c2ccc(N)cc2)nc1`, the Potency entry was “inactive”.
With `O=C(O)P(=O)(O)O`, the Potency entry was “inactive”.
Regarding `CCN(CC)CC`, the Potency entry was “inactive”.
As for `CCCCC(O)/C=C(C)/C=C/C=C/C(=O)N1CCCC1=O` (stereo not given), the Potency result was “inactive”.
On to `CC(C)(Sc1cc(C(C)(C)C)c(O)c(C(C)(C)C)c1)Sc1cc(C(C)(C)C)c(O)c(C(C)(C)C)c1`, for which the Potency entry is “inactive”.
As to `CC1(C)CC(N)CC(C)(C)N1`, the Potency result is “inactive”.
Same read-out and setting: next, `Cc1ccccc1OCC(=O)O`: “inactive”.
Take `Cc1ccc(OC(=O)CC(C)C)cc1`: the Potency entry was “inactive”.
As for `CCCCC(CC)COC(=O)CC#N` (stereo not given), the Potency entry was “inactive”.
Take `CC(C)(C)c1ccc(C(=O)CCCCl)cc1`: the Potency entry was “inactive”.
Consider `CCCC(=O)OC`, for which the Potency entry is “inactive”.
As for `CCC(C)SSC(C)CC` (stereo not given), the Potency result is “inactive”.
As for `OCCC(F)(F)C(F)(F)C(F)(F)C(F)(F)C(F)(F)C(F)(F)F`, the Potency entry is “inactive”.
As for `C/C=C/C(=O)CCCC`, the Potency result is “inactive”.
Regarding `Cc1nc2ccc(Cl)cc2[nH]1`, the Potency entry was “inactive”.
On to `C[C@@H]1CCC[C@H](C)N1CCCC(O)(c1ccccc1)c1ccccn1` (stereo not given in full), for which the Potency entry was “inactive”.
With `COc1ccccc1N1CCN(CC(O)COc2cc(OC)c(OC)c(OC)c2)CC1` (stereo not given), the Potency entry is “inactive”.
Consider `CCCCCCCCCCCC(C)=O`, for which the Potency entry is “inactive”.
Turning to `Cc1ccc2ccccc2n1`, the Potency entry was “inactive”.
As for `CC/C=C\CCCCCCCCCCOC(C)=O`, the Potency entry was “inactive”.
Turning to `O=C(O)Cc1ccccc1Oc1ccc(Cl)cc1Cl`, the Potency result is “inactive”.
As to `C[n+]1ccccc1/C=N/O`, the Potency result was “inactive”.
Regarding `Clc1ccc2c(c1)Nc1ccccc1S2`, the Potency result was “inactive”.
Same read-out and setting: in the case of `CCNC(=O)C(C)OC(=O)Nc1ccccc1` (stereo not given) it was “inactive”; in that of `CC(C)(C)NCC(O)COc1cccc2c1CCC(=O)N2` (stereo not given), “inactive”.
In the case of `c1cc2ccc3ccc4ccc5cccc6c(c1)c2c3c4c56`, the cytotoxicity increase was -16.7% [at 2.72 µM].
`CC(C)OC(=O)C(C(=O)OC(C)C)=C1SC=CS1`: the Potency entry was “inactive”.
Turning to `CC(C)CC(=O)N[C@H](C(=O)N[C@H](C(=O)N[C@@H](CC(C)C)[C@@H](O)CC(=O)N[C@@H](C)C(=O)N[C@@H](CC(C)C)[C@@H](O)CC(=O)O)C(C)C)C(C)C` (Isovaleryl-VV[Sta]A[Sta]-OH), the Potency entry was “inactive”.
With `CCCCCCC(=O)c1ccccc1`, the Potency result is “inactive”.
With `N[C@H]1C(O)O[C@H](CO)[C@@H](O)[C@@H]1O` (stereo not given in full), the Potency result is “inactive”.

The record behind these values is PubChem BioAssay (Tox21).
